Laboratory results as given in PubChem BioAssay (NCI).
This is part of a sample that, as a whole, favours compounds with a hit. Of some 79,000 tested, about 15% had one in any assay. A number with no mark means an inactive call. Calls of active or inactive are those of the source. Cut-off read from the data, not from the text of the source: active = growth inhibition above about 70%; inactive = the rest.

Experiment: NCI Yeast Anticancer Drug Screen. Data for the sgs1 mgt1 strain (AID 161);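 note: 0% = growth of cultures given vehicle only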
Details: S. cerevisiae sgs1 mgt1 strain, at 50.0 µM (retest, dose inferred, filed as 5.0), active compounds read high
Summary of the method: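 Read-out: growth inhibition vs vehicle controls. Cells: mutant yeast strain deficient in DNA damage repair.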

Structure (SMILES) | growth inhibition
COC(=O)/C=C/c1cccc[n+]1[O-] | -6%
CN(C)CCCNc1c(C#N)[n+]([O-])c2cc(Cl)ccc2[n+]1[O-] | 90% (active)
Cc1c(N=Nc2ccc(Br)cc2)c(-c2ccccc2)nn1C(N)=S | 97% (active)
COc1cc2c(c(OC)c1OC)-c1ccc(O)c(=O)cc1C(N=Cc1ccccc1)CC2 (stereo not given) | -3%
CCC(C)SC1SCC2C(=O)N(C)C3(CC3C)C(=O)OCC(NC(=O)c3nc4ccccc4cc3O)C(=O)NC(C)C(=O)N(C)C1C(=O)N(C)C1(CC1C)C(=O)OCC(NC(=O)c1nc3ccccc3cc1O)C(=O)NC(C)C(=O)N2C (stereo not given) | 93% (active)
O=C(N/C(=C\c1ccc2c(c1)OCO2)c1nc2ccccc2s1)c1ccccc1 | 98% (active)
CCCC/C=C1/CCC(CN(C)C)C1=O (stereo not given) | 56%
O=C(O)c1cc2c(cc1CC(Cc1ccc3c(c1)CCCC3)C(=O)O)CCCC2 (stereo not given) | 98% (active)
CCNC(=O)COc1ccc(Cl)cc1Cl | -6%
Fc1ccc(OCCC(Cn2ccnc2)c2ccc(Cl)cc2Cl)cc1 (stereo not given) | 96% (active)
Cc1ccc(NC(=O)/C(CC(=O)c2sc(Nc3ccc(Cl)c(Cl)c3)nc2C)=N\Nc2ccc([N+](=O)[O-])cc2[N+](=O)[O-])c(C)c1 | 93% (active)
Oc1ccc(C/C=C/c2ccccc2)cc1O | 99% (active)
CC(=O)OC1=CC2=CCC3C(CCC4(C)C(C(C)=O)CCC34)C2(C)CC1 (stereo not given) | 8%
CCCCNc1ccc(-c2c(N)nc(N)nc2CC)cc1[N+](=O)[O-] | 15%
ClCCOCCOc1c(Cl)cc(Cl)c(Cl)c1Cl | 58%
Cc1ccc(S(=O)(=O)C(=S)Sc2ccccc2)cc1 | 88% (active)
CCC(C)(C)c1ccc(OCCO)c([N+](=O)[O-])c1 | 92% (active)
CCCCCCC(C)S(=O)(=O)c1ccc(C)cc1 (stereo not given) | 75% (active)
O=C1N(Cc2ccccc2)CC1(c1ccccc1)C1CCCCC1O (stereo not given) | 82% (active)
COc1cc2c(oc(=O)c3cc(C)cc(OC)c32)c2c(C3OC(C)C(O)C(C)(O)C3O)ccc(O)c12 (stereo not given) | 96% (active)

Structure (SMILES) | growth inhibition
CCc1cc(C)cc(NC(=O)OC2CCCCC2C)c1 (stereo not given) | 92% (active)
Cc1cc(Nc2ccc(N=Nc3ccc(O)c4ncccc34)cc2)nc(C)n1 | 35%
Oc1ccc(C2SC(c3ccc(O)cc3)SC(c3ccc(O)cc3)S2)cc1 (stereo not given) | 99% (active)
O=[N+]([O-])c1cnc(Sc2cncc[n+]2[O-])s1 | 100% (active)
O=C(C1=Cc2ccccc2OC1)N1CCN(c2cccc(Cl)c2)CC1 | 97% (active)
O=C1C=CC(=O)c2cc(Sc3ccccc3)c(=O)ccc21 | 98% (active)
O=C(O)CCCCCCC(=O)CCl | 74% (active)
CC(=O)NC1=C(Sc2ccc(C)cc2)C(=O)c2ccccc2C1=O | 95% (active)
Cc1cc(O)c(C=NC(=S)C(N)=S)c(=O)o1 | 46%
Cc1cc(C)c(Cc2cc(C(C)(C)C)cc(C)c2O)cc1Cc1cc(C(C)(C)C)cc(C)c1O | 27%
O=C(O)CCC/C(=N\Nc1ccccc1)C(=O)O | 97% (active)
Cc1cc(Oc2nc(Cl)nc(C(Cl)(Cl)Cl)c2Cl)cc(C)c1N(C)C (tested in a mixture with another compound) | 10%
CC(NCCO)c1ccc2ccccc2c1 (stereo not given) | -6%
[O-][n+]1ccc(Br)c(/C=C/c2ccccc2)c1 | 23%
O=C(NCCNCCNCCNC(=O)c1cc(-c2ccccc2)nc2ccccc12)c1cc(-c2ccccc2)nc2ccccc12 | 41%
CC(C)C(Sc1nc(-c2ccccc2)c(-c2ccccc2)[nH]1)C(=O)NN (stereo not given) | 94% (active)
O=C(CNc1cccc(Cl)c1)Nn1c(-c2ccccc2)nc2ccccc2c1=O | 59%
O=C(COc1ccc(Cl)c(Cl)c1)Nc1ccc[n+](Cc2ccc(Cl)c(Cl)c2)c1 | 99% (active)
CCOC(=O)c1cnccc1CC1(C#N)c2ccccc2C=CN1C(=O)c1ccccc1 (stereo not given) | 67%
O=C1C(N2CCOCC2)=C(Cl)C(=O)c2ncccc21 | 96% (active)

Same assay, conditions: S. cerevisiae sgs1 mgt1 strain, at 50.0 µM, active compounds read high

Structure (SMILES) | growth inhibition
COC(=O)/C=C/c1cccc[n+]1[O-] | 0.55%
CN(C)CCCNc1c(C#N)[n+]([O-])c2cc(Cl)ccc2[n+]1[O-] | 61.9%
Cc1c(N=Nc2ccc(Br)cc2)c(-c2ccccc2)nn1C(N)=S | 98% (active)
COc1cc2c(c(OC)c1OC)-c1ccc(O)c(=O)cc1C(N=Cc1ccccc1)CC2 (stereo not given) | -5.3%
CCC(C)SC1SCC2C(=O)N(C)C3(CC3C)C(=O)OCC(NC(=O)c3nc4ccccc4cc3O)C(=O)NC(C)C(=O)N(C)C1C(=O)N(C)C1(CC1C)C(=O)OCC(NC(=O)c1nc3ccccc3cc1O)C(=O)NC(C)C(=O)N2C (stereo not given) | 92.4% (active)
O=C(N/C(=C\c1ccc2c(c1)OCO2)c1nc2ccccc2s1)c1ccccc1 | 98.1% (active)
CCCC/C=C1/CCC(CN(C)C)C1=O (stereo not given) | 81% (active)
O=C(O)c1cc2c(cc1CC(Cc1ccc3c(c1)CCCC3)C(=O)O)CCCC2 (stereo not given) | 70.2% (active)
CCNC(=O)COc1ccc(Cl)cc1Cl | -15.4%
Fc1ccc(OCCC(Cn2ccnc2)c2ccc(Cl)cc2Cl)cc1 (stereo not given) | 95.2% (active)
Cc1ccc(NC(=O)/C(CC(=O)c2sc(Nc3ccc(Cl)c(Cl)c3)nc2C)=N\Nc2ccc([N+](=O)[O-])cc2[N+](=O)[O-])c(C)c1 | 94.5% (active)
Oc1ccc(C/C=C/c2ccccc2)cc1O | 47.8%
CC(=O)OC1=CC2=CCC3C(CCC4(C)C(C(C)=O)CCC34)C2(C)CC1 (stereo not given) | 7.35%
CCCCNc1ccc(-c2c(N)nc(N)nc2CC)cc1[N+](=O)[O-] | 57%
ClCCOCCOc1c(Cl)cc(Cl)c(Cl)c1Cl | 43.5%
Cc1ccc(S(=O)(=O)C(=S)Sc2ccccc2)cc1 | 80.6% (active)
CCC(C)(C)c1ccc(OCCO)c([N+](=O)[O-])c1 | 74% (active)
CCCCCCC(C)S(=O)(=O)c1ccc(C)cc1 (stereo not given) | 59.7%
O=C1N(Cc2ccccc2)CC1(c1ccccc1)C1CCCCC1O (stereo not given) | 35.5%
COc1cc2c(oc(=O)c3cc(C)cc(OC)c32)c2c(C3OC(C)C(O)C(C)(O)C3O)ccc(O)c12 (stereo not given) | 90.4% (active)

Structure (SMILES) | growth inhibition
CCc1cc(C)cc(NC(=O)OC2CCCCC2C)c1 (stereo not given) | 91.2% (active)
Cc1cc(Nc2ccc(N=Nc3ccc(O)c4ncccc34)cc2)nc(C)n1 | 47.9%
Oc1ccc(C2SC(c3ccc(O)cc3)SC(c3ccc(O)cc3)S2)cc1 (stereo not given) | 99% (active)
O=[N+]([O-])c1cnc(Sc2cncc[n+]2[O-])s1 | 99.3% (active)
O=C(C1=Cc2ccccc2OC1)N1CCN(c2cccc(Cl)c2)CC1 | 72.2% (active)
O=C1C=CC(=O)c2cc(Sc3ccccc3)c(=O)ccc21 | 71.7% (active)
O=C(O)CCCCCCC(=O)CCl | 66.2%
CC(=O)NC1=C(Sc2ccc(C)cc2)C(=O)c2ccccc2C1=O | 29.8%
Cc1cc(O)c(C=NC(=S)C(N)=S)c(=O)o1 | 8.7%
Cc1cc(C)c(Cc2cc(C(C)(C)C)cc(C)c2O)cc1Cc1cc(C(C)(C)C)cc(C)c1O | 63.6%
O=C(O)CCC/C(=N\Nc1ccccc1)C(=O)O | 98.7% (active)
Cc1cc(Oc2nc(Cl)nc(C(Cl)(Cl)Cl)c2Cl)cc(C)c1N(C)C (tested in a mixture with another compound) | 95.5% (active)
CC(NCCO)c1ccc2ccccc2c1 (stereo not given) | 2.3%
[O-][n+]1ccc(Br)c(/C=C/c2ccccc2)c1 | 20%
O=C(NCCNCCNCCNC(=O)c1cc(-c2ccccc2)nc2ccccc12)c1cc(-c2ccccc2)nc2ccccc12 | 98.8% (active)
CC(C)C(Sc1nc(-c2ccccc2)c(-c2ccccc2)[nH]1)C(=O)NN (stereo not given) | 91.5% (active)
O=C(CNc1cccc(Cl)c1)Nn1c(-c2ccccc2)nc2ccccc2c1=O | 95.2% (active)
O=C(COc1ccc(Cl)c(Cl)c1)Nc1ccc[n+](Cc2ccc(Cl)c(Cl)c2)c1 | 99.5% (active)
CCOC(=O)c1cnccc1CC1(C#N)c2ccccc2C=CN1C(=O)c1ccccc1 (stereo not given) | 93.2% (active)
O=C1C(N2CCOCC2)=C(Cl)C(=O)c2ncccc21 | 89.8% (active)
